Here are results for 10 sequences from publication PMC11006913.

What all share (assay): PBM; 200 nM protein, PBS
What all share (settings): dsDNA, one strand shown

Assay [1] has as its target T1, NKX2-6 (Homo sapiens, UniProt A6NCS4 118-204, R150C).
T1 sequence: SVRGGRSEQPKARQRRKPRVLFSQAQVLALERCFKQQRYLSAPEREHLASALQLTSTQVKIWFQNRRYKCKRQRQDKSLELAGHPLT

The target of assay [2] is ALX4 (Homo sapiens, UniProt Q9H161 200-286).
The target in assay [3] is ALX4 (Homo sapiens, UniProt Q9H161 200-286, Q225E).
Chain of ALX4 (Homo sapiens, UniProt Q9H161 200-286, Q225E) (Q9H161 200-286 Q225E): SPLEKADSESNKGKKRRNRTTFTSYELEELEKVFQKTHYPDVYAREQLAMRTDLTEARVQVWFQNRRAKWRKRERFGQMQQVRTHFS
Assay [4] concerns the target ALX1 (Homo sapiens, UniProt Q15699 118-204, L144V).
Assay [5] addresses ALX1 (Homo sapiens, UniProt Q15699 118-204, L144R).
In assay [6] the target is ALX1 (Homo sapiens, UniProt Q15699 118-204).
Chain of ALX1 (Homo sapiens, UniProt Q15699 118-204) (Q15699 118-204): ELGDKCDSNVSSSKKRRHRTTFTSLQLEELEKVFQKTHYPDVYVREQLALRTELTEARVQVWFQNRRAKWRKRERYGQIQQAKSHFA
Assay [7] has as its target HOXC10 (Homo sapiens, UniProt Q9NYD6 254-340).
In assay [8] the target is HOXC10 (Homo sapiens, UniProt Q9NYD6 254-340, K271E).
Chain of HOXC10 (Homo sapiens, UniProt Q9NYD6 254-340, K271E) (Q9NYD6 254-340 K271E): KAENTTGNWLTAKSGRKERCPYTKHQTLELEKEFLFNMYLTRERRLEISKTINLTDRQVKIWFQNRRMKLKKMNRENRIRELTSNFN
The target in assay [9] is PRRX1 (Homo sapiens, UniProt P54821 80-166, F113S).
Chain of PRRX1 (Homo sapiens, UniProt P54821 80-166, F113S) (P54821 80-166 F113S): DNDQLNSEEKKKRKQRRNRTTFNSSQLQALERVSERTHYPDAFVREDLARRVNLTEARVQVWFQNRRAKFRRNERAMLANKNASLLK
Assay [10] deals with PRRX1 (Homo sapiens, UniProt P54821 80-166).
Chain of PRRX1 (Homo sapiens, UniProt P54821 80-166) (P54821 80-166): as the sequence (P54821 80-166 F113S) above, with S34F counted along it

Chain of ALX4 (Homo sapiens, UniProt Q9H161 200-286) (Q9H161 200-286): as the sequence (Q9H161 200-286 Q225E) above, with E26Q counted along it
Chain of ALX1 (Homo sapiens, UniProt Q15699 118-204, L144V) (Q15699 118-204 L144V): as the sequence (Q15699 118-204) above, with L27V counted along it
Chain of ALX1 (Homo sapiens, UniProt Q15699 118-204, L144R) (Q15699 118-204 L144R): as the sequence (Q15699 118-204) above, with L27R counted along it
Chain of HOXC10 (Homo sapiens, UniProt Q9NYD6 254-340) (Q9NYD6 254-340): as the sequence (Q9NYD6 254-340 K271E) above, with E18K counted along it

CCCGGGAC: the binding signal in [1] was 9.29 upbm affinity estimate (log intensity, higher = more binding, comparable within an allelic series).
For the sequence CAGGCCCG, the binding signal in [2] was 8 upbm affinity estimate (log intensity, higher = more binding, comparable within an allelic series); in assay [3] it was 7.92 upbm affinity estimate (log intensity, higher = more binding, comparable within an allelic series); in assay [4], 6.27 upbm affinity estimate (log intensity, higher = more binding, comparable within an allelic series); in assay [5], 6.24 upbm affinity estimate (log intensity, higher = more binding, comparable within an allelic series); in assay [6] it was 6.21 upbm affinity estimate (log intensity, higher = more binding, comparable within an allelic series).
Consider CCCCGGGG, for which the binding signal was 9.9 upbm affinity estimate (log intensity, higher = more binding, comparable within an allelic series) in [7]; 8.16 upbm affinity estimate (log intensity, higher = more binding, comparable within an allelic series) in assay [2]; 8.02 upbm affinity estimate (log intensity, higher = more binding, comparable within an allelic series) in [3]; 9.91 upbm affinity estimate (log intensity, higher = more binding, comparable within an allelic series) in assay [8].
As for CGGGCCCC, the binding signal in assay [9] was 9.02 upbm affinity estimate (log intensity, higher = more binding, comparable within an allelic series); in assay [10] it was 9.32 upbm affinity estimate (log intensity, higher = more binding, comparable within an allelic series).
For the sequence CGGGAAGC, the binding signal in assay [9] is 9.35 upbm affinity estimate (log intensity, higher = more binding, comparable within an allelic series); in assay [10], 9.64 upbm affinity estimate (log intensity, higher = more binding, comparable within an allelic series).
With CTGGCCCA, the binding signal in assay [2] is 8.03 upbm affinity estimate (log intensity, higher = more binding, comparable within an allelic series); in assay [3] it was 8 upbm affinity estimate (log intensity, higher = more binding, comparable within an allelic series).
As to CGGGCCGC, the binding signal in [4] is 6.4 upbm affinity estimate (log intensity, higher = more binding, comparable within an allelic series); in assay [5], 6.44 upbm affinity estimate (log intensity, higher = more binding, comparable within an allelic series); in assay [6], 6.51 upbm affinity estimate (log intensity, higher = more binding, comparable within an allelic series).
Consider CCCTCGGC, for which the binding signal in assay [9] is 9.22 upbm affinity estimate (log intensity, higher = more binding, comparable within an allelic series); in assay [10] it was 9.48 upbm affinity estimate (log intensity, higher = more binding, comparable within an allelic series).
As for CAGCGCCG, the binding signal in assay [7] is 9.95 upbm affinity estimate (log intensity, higher = more binding, comparable within an allelic series); in assay [1] it was 9.39 upbm affinity estimate (log intensity, higher = more binding, comparable within an allelic series); in assay [8], 9.93 upbm affinity estimate (log intensity, higher = more binding, comparable within an allelic series).
With AGCCGGCT, the binding signal in assay [4] was 6.54 upbm affinity estimate (log intensity, higher = more binding, comparable within an allelic series); in [5] it was 6.74 upbm affinity estimate (log intensity, higher = more binding, comparable within an allelic series); in [6] it was 6.76 upbm affinity estimate (log intensity, higher = more binding, comparable within an allelic series).
